# Measurements published in the supplement of paper PMC8728848.
# Shown is part of a subset that was picked to be rich in the strongest signals.
# Tests used:
# Experiment in all cases: glycan array binding signal (z-score within array); higher = stronger binding
# Conditions in all cases: glycan notation: IUPAC condensed, linker removed
# [1] = molecular target: Fuc(a1-2)Gal(b1-3)GlcNAc(b1-3)Gal(b1-4)Glc
# Method in brief: (§1)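 From the Consortium for Functional Glycomics database, 3228 arrays were curated, keeping only those whose protein sequence was available. Binding is given as a within-array Z-score averaged across arrays sharing a protein sequence and across linkers. Negative Z-scores can be read as non-binding.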
# [2] = molecular target: Fuc(a1-2)Gal(b1-4)GlcNAc(b1-3)Gal(b1-4)GlcNAc(b1-2)Man(a1-3)[Fuc(a1-2)Gal(b1-4)GlcNAc(b1-3)Gal(b1-4)GlcNAc(b1-2)Man(a1-6)]Man(b1-4)GlcNAc(b1-4)GlcNAc
# Method in brief: as §1
# [3] = molecular target: Fuc(a1-2)Gal3S(b1-4)GlcNAc
# Method in brief: as §1
# [4] = molecular target: Fuc(a1-2)GlcNAc
# Method in brief: as §1
# [5] = molecular target: Fuc(a1-2)[Gal(a1-3)]Gal(b1-4)GlcNAc(b1-3)GalNAc
# Method in brief: as §1
# [6] = molecular target: Fuc(a1-2)[Gal(a1-3)]Gal(b1-4)GlcNAc(b1-3)[Fuc(a1-2)[Gal(a1-3)]Gal(b1-4)GlcNAc(b1-6)]GalNAc
# Method in brief: as §1
# [7] = molecular target: Fuc(a1-2)[GalNAc(a1-3)]Gal(b1-3)GlcNAc(b1-6)GalNAc
# Method in brief: as §1
# [8] = molecular target: Fuc(a1-2)[GalNAc(a1-3)]Gal(b1-4)[Fuc(a1-3)]GlcNAc
# Method in brief: as §1
# [9] = molecular target: Fuc(a1-2)[GalNAc(b1-3)]Gal
# Method in brief: as §1
# [10] = molecular target: Fuc(a1-3)[Gal3S(b1-4)]GlcNAc
# Method in brief: as §1
# [11] = molecular target: Fuc(a1-3)[GalNAc(b1-4)]GlcNAc
# Method in brief: as §1
# [12] = molecular target: Gal(a1-3)Gal(b1-4)[Fuc(a1-3)]GlcNAc(b1-2)Man(a1-3)[Gal(a1-3)Gal(b1-4)[Fuc(a1-3)]GlcNAc(b1-2)Man(a1-6)]Man(b1-4)GlcNAc(b1-4)GlcNAc
# Method in brief: as §1
# [13] = molecular target: Gal(a1-4)Gal(b1-4)Gal
# Method in brief: as §1
# [14] = molecular target: Gal(b1-2)Gal
# Method in brief: as §1
# [15] = molecular target: Gal(b1-3)Gal
# Method in brief: as §1
# [16] = molecular target: Gal(b1-3)Gal(b1-4)GlcNAc
# Method in brief: as §1
# [17] = molecular target: Gal(b1-3)GalNAc
# Method in brief: as §1
# [18] = molecular target: Gal(b1-3)GalNAc(b1-3)Gal
# Method in brief: as §1
# [19] = molecular target: Gal(b1-3)GalNAc(b1-3)Gal(b1-4)Glc
# Method in brief: as §1
# [20] = molecular target: Gal(b1-3)GalNAc(b1-4)Gal(b1-4)Glc
# Method in brief: as §1
# [21] = molecular target: Gal(b1-3)GalNAc(b1-4)[Neu5Ac(a2-3)]Gal(b1-4)Glc
# Method in brief: as §1
# [22] = molecular target: Gal(b1-3)[Neu5Ac(a2-6)]GalNAc
# Method in brief: as §1
# [23] = molecular target: Gal(b1-4)GlcNAc(b1-2)Man(a1-6)[Man(a1-3)]Man(b1-4)GlcNAc(b1-4)GlcNAc
# Method in brief: as §1
# [24] = molecular target: Gal(b1-4)GlcNAc(b1-3)Gal(b1-4)GlcNAc(b1-2)[Gal(b1-4)GlcNAc(b1-3)Gal(b1-4)GlcNAc(b1-6)]Man(a1-6)[Gal(b1-4)GlcNAc(b1-3)Gal(b1-4)GlcNAc(b1-2)Man(a1-3)]Man(b1-4)GlcNAc(b1-4)GlcNAc
# Method in brief: as §1
# [25] = molecular target: Gal(b1-4)GlcNAc(b1-3)Gal(b1-4)GlcNAc(b1-2)[Gal(b1-4)GlcNAc(b1-3)Gal(b1-4)GlcNAc(b1-6)]Man(a1-6)[Gal(b1-4)GlcNAc(b1-3)Gal(b1-4)GlcNAc(b1-2)Man(a1-3)]Man(b1-4)GlcNAc(b1-4)[Fuc(a1-6)]GlcNAc
# Method in brief: as §1
# [26] = molecular target: Gal(b1-4)GlcNAc(b1-3)Gal(b1-4)GlcNAc(b1-3)Gal(b1-4)GlcNAc(b1-2)[Gal(b1-4)GlcNAc(b1-3)Gal(b1-4)GlcNAc(b1-3)Gal(b1-4)GlcNAc(b1-6)]Man(a1-6)[Gal(b1-4)GlcNAc(b1-3)Gal(b1-4)GlcNAc(b1-3)Gal(b1-4)GlcNAc(b1-2)Man(a1-3)]Man(b1-4)GlcNAc(b1-4)[Fuc(a1-6)]GlcNAc
# Method in brief: as §1
# [27] = molecular target: Gal(b1-4)GlcNAc(b1-3)Gal(b1-4)GlcNAc(b1-3)Gal(b1-4)GlcNAc(b1-3)Gal(b1-4)GlcNAc(b1-3)Gal(b1-4)GlcNAc(b1-3)Gal(b1-4)GlcNAc(b1-2)Man(a1-3)[Gal(b1-4)GlcNAc(b1-3)Gal(b1-4)GlcNAc(b1-3)Gal(b1-4)GlcNAc(b1-3)Gal(b1-4)GlcNAc(b1-3)Gal(b1-4)GlcNAc(b1-3)Gal(b1-4)GlcNAc(b1-2)Man(a1-6)]Man(b1-4)GlcNAc(b1-4)GlcNAc
# Method in brief: as §1
# [28] = molecular target: Gal(b1-4)GlcNAc(b1-6)Gal(b1-4)GlcNAc
# Method in brief: as §1
# [29] = molecular target: Gal(b1-4)GlcNAc(b1-6)[Gal(b1-3)]GalNAc
# Method in brief: as §1
binder,measurement,setting,value
"Epa1-NP (Candida glabrata), Q6VBJ0 (protein) MILNPALFLNKCVCIYTTLILLLLTNGGYATSSNDISLASKDPTTFPLGCSPDITTPKKGLSMELYSYDFRKKGSYPCWDAAYLDPNYPRTGYKSHRLLAKVDGVTGNINFYYHATKGCTPQLGHLPASYNYPKPLTMTNFTMLLYGYFRPKVTGFHTFTISADDLLFVNFGAGNAFDCCRRDSSADHFGNYQAYAIWGSKTAKDELTVHLDAGVYYPIRLFYNNREYDGALSFTFKTESNENTVSDFSEYFFSLDDTEEGCPGLISYDSSCASVKTSKIIGIDYHTETPNENLVPITKTIYHLGIPCTGTTTTPLCGSGFYDPLANKCVTINTSSTSSVTKTTSHTTSKEVSFHSSISSQKTLIPKSIPSPYGPIKSQSIPTEMETSSEISSSEYAFSDVISTPSHSPYTKKHSSLNSSSYTSTVIHSLTSYSISQGIFSTSLSEQNITSKSSTDKFSTATSMSNNITQSSIIISQFSTNNENYTTTSMHTSSDKISTETLNNSISTTTSILFSNSSTILKNNTTIISSDKDTHYHPVNPTIVCSTNKTEIICASITQPSISNSNNHWSSSVLKFNSTTVRSTLPSSAGSNETSINVPFSSSTESNTSTSSTSTSNSKMVRSTLPSSAGSNETSISVPFSSSTESNTSTSSTSTSNSKMVRSTLPSSAGSNETSINVPFSSSTESNTSTSSTSTSNSKTVRSTPFSSAGIIMTSLSQRNNKSASSYASSNSKCYNTADSCRKVHSTPSYLLTSSYTSEGVDYDCSLVSTKLKINDTNCVNNKHTTKSCLKTSVTTTIPTLEIKTARKSSSNTIGLHSYPTSSPNKSISSAPIIGYISSFKTIKTASPSYQTSDLTTITTITSLNNPGSTAVENTHESNDKSRKTSSNDISSKHSVIKETKDAVESSNKSHQTNTLKCSSIIIASSSHNSYESLGGTTLTLTLSKVYSPQNNDTLPFLEISEVNPSRTVLPESSKMMQYLTSTEERNKTARNTIATNIVSISTFHFEGEGNAIRMGYTQLLLMLIGIIVMNIGT",glycan array binding signal (z-score),[1],-0.296
same,glycan array binding signal (z-score),[2],-0.277
same,glycan array binding signal (z-score),[3],-0.26
same,glycan array binding signal (z-score),[4],-0.542
same,glycan array binding signal (z-score),[5],-0.269
same,glycan array binding signal (z-score),[6],-0.281
same,glycan array binding signal (z-score),[7],-0.291
same,glycan array binding signal (z-score),[8],-0.283
same,glycan array binding signal (z-score),[9],-0.272
same,glycan array binding signal (z-score),[10],-0.341
same,glycan array binding signal (z-score),[11],-0.265
same,glycan array binding signal (z-score),[12],-0.174
same,glycan array binding signal (z-score),[13],0.374
same,glycan array binding signal (z-score),[14],0.199
same,glycan array binding signal (z-score),[15],2.9
same,glycan array binding signal (z-score),[16],5
same,glycan array binding signal (z-score),[17],2.56
same,glycan array binding signal (z-score),[18],2.91
same,glycan array binding signal (z-score),[19],1.31
same,glycan array binding signal (z-score),[20],8.65
same,glycan array binding signal (z-score),[21],2.27
same,glycan array binding signal (z-score),[22],5.06
same,glycan array binding signal (z-score),[23],-0.225
same,glycan array binding signal (z-score),[24],1.54
same,glycan array binding signal (z-score),[25],2.48
same,glycan array binding signal (z-score),[26],2.81
same,glycan array binding signal (z-score),[27],1.3
same,glycan array binding signal (z-score),[28],2.34
same,glycan array binding signal (z-score),[29],2.73
